CYP2C19 inhib – blocks human cytochrome P450 2C19; AID 778; inhibition, % at 5 µM; hit rate 21% among 96,000; CYP2C19 Supersomes, luciferin-H EGE luminescence, 30 min;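 active = CYP2C19 inhibition above a set limit at 5 µM in the primary screen, cut at about 50% in these data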
Target sequence (P33261 whole entry, looked up): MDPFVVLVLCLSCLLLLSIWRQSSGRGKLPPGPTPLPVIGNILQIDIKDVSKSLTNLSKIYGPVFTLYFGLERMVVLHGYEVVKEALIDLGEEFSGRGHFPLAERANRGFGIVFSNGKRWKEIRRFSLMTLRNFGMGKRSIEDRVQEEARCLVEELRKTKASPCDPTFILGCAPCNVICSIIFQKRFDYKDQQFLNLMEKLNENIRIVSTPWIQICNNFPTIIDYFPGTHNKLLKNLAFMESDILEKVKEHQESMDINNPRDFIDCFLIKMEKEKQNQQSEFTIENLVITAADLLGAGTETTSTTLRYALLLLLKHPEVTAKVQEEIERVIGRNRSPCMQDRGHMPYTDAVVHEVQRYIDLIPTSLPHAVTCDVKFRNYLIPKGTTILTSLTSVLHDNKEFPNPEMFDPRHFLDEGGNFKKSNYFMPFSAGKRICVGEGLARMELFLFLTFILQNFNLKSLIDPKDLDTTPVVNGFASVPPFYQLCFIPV
CYP2C9 inhib – human CYP2C9 inhibition; P11712; CYP2C9 Supersomes, luciferin-H conversion, luminescence; inhibition, % at 5 µM; hit rate 20% among 96,000; AID 777;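 active = blocking of liver enzyme CYP2C9 beyond about 50% at 5 µM, limit read from the data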
sEH act – soluble epoxide hydrolase (human) activation; purified human sEH enzymatic activity, activator screen; activation, % at 2 µM; hit rate 0.04% among 91,000; P34913; in the data active = activation above about 37%
sEH inh – blocks human soluble epoxide hydrolase activity; inhibition, % at 2 µM; hit rate 0.34% among 91,000; recombinant human sEH enzymatic activity assay; AID 707; in the data active = inhibition above about 80%
CYP2C9 act – CYP2C9 (human) activation | P11712 | recombinant CYP2C9, luciferin-H conversion, luminescence; hits give high values; factor 1 = untreated enzyme, 0 = blocked | activation factor at 5 µM | hit rate 1.4% among 96,000 | AID 1024;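 active = activation factor of 2 or more for CYP2C9 at a 5 µM dose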
CYP2C19 act – increases human CYP2C19 enzyme activity | recombinant CYP2C19, luciferin-H EGE luminescence; hits give high values; 0 = fully inhibited enzyme, 1 = untreated enzyme | AID 1025 | activation factor at 5 µM | 96,000 tested, under 10 active | P33261;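 active = activation factor of at least 2 at 5 µM in the primary screen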
Hits are given with their value; - = inactive; . = no result shown; ! = a repeat was not active. The list is not random: actives were taken first. Their share in the collection is about 27%.

SMILES	CYP2C19 inhib	CYP2C9 inhib	sEH act	sEH inh	CYP2C9 act	CYP2C19 act
CCC(C)(C)n1nnnc1C(c1cc(OC)c(OC)c(OC)c1)N1CCN(c2ccccc2)CC1 (stereo not drawn)	-	-	-	-	-	-
CCc1ccc(N(C(=O)Cc2cccs2)C(C(=O)NC2CCCCC2)c2cn(C)nc2C)cc1 (stereo not drawn)	73	-	-	-	-	-
Cc1nn(-c2ccccc2)c(N)c1C(O)(CSc1nccn1C)C(F)(F)F (stereo not drawn)	93	87	-	-	-	-
Nc1cc(-c2ccc(Br)cc2)nn1S(=O)(=O)c1cccc2nsnc12	96	89	.	.	-	-
CCOc1ccccc1C(=O)NC(C(=O)OCC(=O)Nc1nnc(-c2ccccc2)o1)C(C)C (stereo not drawn)	-	-	-	-	-	-
Clc1ccc(Cn2c(-c3cccnc3Cl)nc3ccccc32)cc1	82	65	-	-	-	-
O=C(CCSc1nnc(-c2ccco2)o1)Nc1ccccc1	79	-	-	-	-	-
c1ccc2c(c1)nnn2Cc1nnc2sc(-c3ccncc3)nn12	78	57	-	-	-	-
CC1CCCCN1S(=O)(=O)c1ccc(S(=O)(=O)NCCc2ccncc2)cc1 (stereo not drawn)	.	.	-	-	.	.
Cc1ccc(C(=O)Nc2nc(=O)n(C)s2)cc1	-	-	-	-	-	-
CCOc1ccccc1NS(=O)(=O)N(C)C	-	-	-	-	-	-
CCOc1ccc2nc(SCC(=O)Nc3cc4c(cc3C(C)=O)OCO4)[nH]c2c1	61.2	72.1	-	-	-	-
O=C1CC(N2CCSCC2)C(=O)N1CCc1ccccc1 (stereo not drawn)	-	-	-	-	-	-
Cc1nc2cc(C(F)(F)F)ccc2n1C1CCN(CC(=O)N2CCOCC2)CC1	-	-	-	-	-	-
Cc1ccc(S(=O)(=O)NCc2ccncc2)cc1	97	-	-	-	-	-
Cc1ccc(Cn2ncc3c(N4CCOCC4)ncnc32)cc1	-	-	-	-	-	-
COc1nnc(-c2ccc(N3CCCCC3)c(N)c2)c2ccccc12	.	.	-	-	.	.
CCOC(=O)c1sc2nc(N3CCOCC3)c3c(c2c1N)CCCC3	-	-	-	-	-	-
COc1ccc(-n2cc(C(=O)c3cc4ccccc4oc3=O)c(C(C)=O)n2)cc1	-	-	-	-	-	-
Cc1cc2c(cc1C)N(C(=O)CSc1nncn1C)C(C)(C)c1ssc(=S)c1-2	.	.	-	-	.	.
CCOC(=O)C1=C(C)Nc2ncnn2C1c1cc(OC)ccc1OC (stereo not drawn)	-	-	-	-	-	-
COc1ccc(C(c2nnnn2CC2CCCO2)N2CCC(C(N)=O)CC2)cc1 (stereo not drawn)	.	.	-	-	.	.
Cc1ccc(C)c(N2CCN(C(=O)CCCn3c(=S)[nH]c4cc5c(cc4c3=O)OCO5)CC2)c1	54.5	77.1	-	-	-	-
COc1ccc(C2C3=C(CC(C)(C)CC3=O)Oc3ncn(CCCn4ccnc4)c(=N)c32)cc1 (stereo not drawn)	-	78	-	-	-	-
O=[N+]([O-])c1cc(C(F)(F)F)ccc1Sc1ccc2ccccc2n1	-	-	-	-	-	-
SMILES	CYP2C19 inhib	CYP2C9 inhib	sEH act	sEH inh	CYP2C9 act	CYP2C19 act
Cc1ccc2c(c1)c1c(n2C)-c2[nH]ncc2CC1	.	.	-	-	.	.
CNC(=O)c1cc(S(=O)(=O)N(C)C)ccc1Cl	-	-	-	-	-	-
COc1ccc(NC2c3ccccc3C(=O)N2Cc2ccco2)cc1OC (stereo not drawn)	64	-	.	.	-	-
CCn1c(SCc2nc(-c3ccccc3)no2)nc2ccccc21	88	-	-	-	-	-
COc1ccc(-n2cnc3ccccc32)cc1	61	59	-	-	-	-
O=C(CSc1nc2ccc(Cl)cc2[nH]1)NCc1ccco1	-	51	-	-	-	-
Cc1cc(C)c(OCCCCn2cnc3ccccc3c2=O)c(C)c1	-	-	-	-	-	-
CC(NS(=O)(=O)c1ccc(CCC(=O)N2CCN(C)CC2)cc1)c1ccccc1 (stereo not drawn)	-	-	-	-	-	-
COC(=O)c1nnn(CC(=O)Nc2cc(Cl)ccc2C)c1C(=O)OC	55	54	-	-	-	-
O=C(COc1ccc(-c2nnc(N3CCCCC3)c3ccccc23)cc1)N1CCCCC1	.	.	-	-	.	.
COc1ccc2nc(SCC(=O)Nc3ccccc3C#N)[nH]c2c1	-	67.1	-	-	-	-
COc1cccc(/C=N/n2c(C)nc3ccccc3c2=O)c1O	-	69	.	.	-	-
NS(=O)(=O)c1ccc(NC(=O)C2COc3ccccc3O2)cc1 (stereo not drawn)	-	-	-	-	-	-
CC(=O)Nc1nnc(SCc2ccc(F)cc2)s1	-	-	-	-	-	-
COc1ccc(CNC2CCCCC2C)c(OC)c1 (stereo not drawn)	62	-	.	.	-	-
Cn1nc(OC(=O)Nc2ccc(Cl)cc2)cc1C(F)(F)F	-	-	-	-	-	-
O=C(CCc1ccccc1)NC(=S)Nc1cc(C(F)(F)F)ccc1N1CCOCC1	88.2	93.0	-	-	-	-
O=C(Cn1nc(C(F)(F)F)c2c1CCC2)N1CCN(c2ccccc2)CC1	89	-	-	-	2.3	-
COc1ccccc1N(CCC#N)C(=O)CSc1nc(-c2ccccc2)cn1N	75	-	-	-	-	-
Cn1c2c(c(=O)n(C)c1=O)C1(C(=O)Nc3ccccc31)C(C#N)=C(N)O2 (stereo not drawn)	-	-	-	-	-	-
COC(=O)c1ccccc1NC(=O)c1cc(-c2cccs2)on1	-	-	-	-	2	-
c1ccc(COc2ccc(CN3CCN(c4ccccn4)CC3)cc2)cc1	-	59	-	-	-	-
COc1ccc(-c2nc3n(n2)C(c2ccncc2)C(C(N)=O)=C(C)N3)cc1 (stereo not drawn)	-	-	-	-	-	-
COc1ccc2c(C=Nc3c(C)n(C)n(-c4ccccc4)c3=O)c(O)n(Cc3ccco3)c(=O)c2c1	59.7!	72.2!	-	-	-	-
Cn1c(=O)c2c(nc(CN3CCC(C(N)=O)CC3)n2Cc2c(Cl)cccc2Cl)n(C)c1=O	-	68	.	.	-	-
O=C(CCc1nc2ccccc2[nH]c1=O)OCC(=O)N1CCc2ccccc21	-	-	-	-	-	-
C=CCn1c(COC)nnc1SCC(=O)c1ccc(F)cc1	-	-	-	-	-	-
Cc1cc(/C=N\NC(=O)CC(=O)NC2CCCCC2)c(C)n1-c1ccc(Cl)c(Cl)c1	-	-	-	-	-	-
CCCS(=O)(=O)N1CCCC(c2nc(-c3cccc(OC)c3)no2)C1 (stereo not drawn)	80.2	76.9	-	-	-	-
CCOC(=O)N1CCN(C(=O)c2ccc3c(c2)sc2nc(-c4ccccc4)cn23)CC1	-	57	-	-	-	-

Screening data: PubChem BioAssay, several laboratories
